Test results as given in the supplement of paper PMC10849652.
Of roughly 7,900 targets only a part is listed; those with a hit were picked by preference. About 0.6% of all pairs of compound and target were hits. A number with no mark means an inactive call.

What was measured:
Experiment in all cases: log2 fold change, soluble protein after heating vs DMSO (PISA); higher = thermal stabilisation; K562 cells, 10 uM, 30 min; active = over 0.2 and 3.5 SD of the protein, either way, in both replicates (recomputed)
[1] = compound: C#Cc1cccc(Nc2ncnc3cc(OCCOC)c(OCCOC)cc23)c1 [erlotinib]
Method in brief: (§1)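 K562 cells at 2×10^6 cells/mL were exposed to 10 μM compound for 30 min, then aliquots were heated for 3 min across 48°C-58°C, pooled, and extracted in PBS containing 0.5% NP-40 at 4°C. The supernatant after 21,000xg for 90 min was taken as soluble protein and measured by TMTpro 16plex LC-MS/MS with channel sums equalised. Thermal stability is reported relative to control samples, with values from duplicates. Fold changes are given on a log2 scale.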

[2] = compound: C/C(=N\NC(=O)C1=CC(=CC=C1)S(=O)(=O)N2CCOCC2)/C3=C(C=CC(=C3)Cl)O
Method in brief: as §1

[3] = compound: C1=CC(=C(C=C1Cl)C2=NC3=NC=CN=C3C(=N2)NC4=CC=NC=C4)F
Method in brief: as §1

[4] = compound: C1=CC(=CC=C1C2=NC3=C(N2)C=C(C=C3)C(=O)N)OC4=CC=C(C=C4)Cl
Method in brief: as §1

[5] = compound: C1=CC2=C(C=CC(=C2)/C=C\3/C(=O)NC(=NCC4=CC=CS4)S3)N=C1
Method in brief: as §1

[6] = compound: C1=CC2=NC=CN=C2C=C1/C=C/3\C(=O)NC(=O)S3
Method in brief: as §1

[7] = compound: C1=CC=C(C=C1)C2=NC(=C(N2)C3=CC=NC=C3)C4=CC(=C(C=C4)Cl)O
Method in brief: as §1

[8] = compound: C1=CC=C2C(=C1)C3=NNC4=CC=CC(=C43)C2=O
Method in brief: as §1

[9] = compound: C1CCN(C1)C(=O)NC2=CC=CC(=C2)NC3=NC=C(C(=N3)NCCC4=CN=CN4)Br
Method in brief: as §1

[10] = compound: C1CN(CCC1(CC2=CC=C(C=C2)Cl)N)C3=NC=NC4=C3C=CN4
Method in brief: as §1

[11] = compound: C1COCCN1CCN2C3=CC=CC=C3N=C2NC(=O)C4=CC(=CC=C4)[N+](=O)[O-] [IRAK-1-4 Inhibitor I]
Method in brief: as §1

[12] = compound: C=CC(=O)N1CCC[C@@H](n2nc(-c3ccc(Oc4ccccc4)cc3)c3c(N)ncnc32)C1 [ibrutinib]
Method in brief: as §1

[13] = compound: CC(=O)c1cnc2ccc(-c3cc(Cl)c(O)c(Cl)c3)nc2c1N[C@H]1CC[C@H](CN(C)C)CC1
Method in brief: as §1

[14] = compound: CC(C)(C)Cn1c(N)nc2ccc(-c3[nH]c(C(C)(C)C)nc3-c3ccc(F)cc3)nc21 [ralimetinib]
Method in brief: as §1

[15] = compound: CC(C)(O)CC(=O)NCCn1ccc2ncnc(Nc3ccc(Oc4cccc(C(F)(F)F)c4)c(Cl)c3)c21
Method in brief: as §1

[16] = compound: CC(C)C1=C2N=C(C=C(N2N=C1)NCC3=CC=CC=C3)NCCCCCCN
Method in brief: as §1

[17] = compound: CC(C)C[C@@H](C=O)NC(=O)[C@H](CC(C)C)NC(=O)[C@H](CC(C)C)NC(=O)OCc1ccccc1
Method in brief: as §1

[18] = compound: CC(C)N(C[C@H]1O[C@@H](n2cnc3c(N)ncnc32)[C@H](O)[C@@H]1O)[C@H]1C[C@@H](CCc2nc3cc(C(C)(C)C)ccc3[nH]2)C1 [pinometostat]
Method in brief: as §1

[19] = compound: CC1=C(C(CC(=O)N1)C2=CC=C(C=C2)C(F)(F)F)C(=O)NC3=C(C=C4C(=C3)C=NN4)F
Method in brief: as §1

[20] = compound: CC1=C(C2=C(C=C1)C(=O)C3=CC=CC=C3N2CCCN)C
Method in brief: as §1

UniProt Q6UB28, sequence (Q6UB28 whole entry, looked up): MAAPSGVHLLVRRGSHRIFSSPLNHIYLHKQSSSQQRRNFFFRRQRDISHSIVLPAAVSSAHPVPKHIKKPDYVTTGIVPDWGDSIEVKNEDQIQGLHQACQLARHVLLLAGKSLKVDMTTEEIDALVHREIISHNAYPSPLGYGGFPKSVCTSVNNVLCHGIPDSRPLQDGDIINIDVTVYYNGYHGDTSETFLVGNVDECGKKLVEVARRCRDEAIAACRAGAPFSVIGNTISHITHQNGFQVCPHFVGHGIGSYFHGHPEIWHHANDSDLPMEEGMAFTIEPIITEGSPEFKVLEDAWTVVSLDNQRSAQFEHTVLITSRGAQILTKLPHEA
UniProt P43362, sequence (P43362 whole entry, looked up): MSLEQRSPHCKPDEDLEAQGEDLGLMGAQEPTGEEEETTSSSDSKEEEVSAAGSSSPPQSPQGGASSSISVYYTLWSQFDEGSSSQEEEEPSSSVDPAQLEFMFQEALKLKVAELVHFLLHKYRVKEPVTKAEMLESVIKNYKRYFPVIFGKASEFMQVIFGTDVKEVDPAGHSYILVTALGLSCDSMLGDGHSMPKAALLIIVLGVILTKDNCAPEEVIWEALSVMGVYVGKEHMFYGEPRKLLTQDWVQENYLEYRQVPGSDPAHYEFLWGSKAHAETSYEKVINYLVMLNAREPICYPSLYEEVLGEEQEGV
UniProt Q9Y2X0, sequence (Q9Y2X0 whole entry, looked up): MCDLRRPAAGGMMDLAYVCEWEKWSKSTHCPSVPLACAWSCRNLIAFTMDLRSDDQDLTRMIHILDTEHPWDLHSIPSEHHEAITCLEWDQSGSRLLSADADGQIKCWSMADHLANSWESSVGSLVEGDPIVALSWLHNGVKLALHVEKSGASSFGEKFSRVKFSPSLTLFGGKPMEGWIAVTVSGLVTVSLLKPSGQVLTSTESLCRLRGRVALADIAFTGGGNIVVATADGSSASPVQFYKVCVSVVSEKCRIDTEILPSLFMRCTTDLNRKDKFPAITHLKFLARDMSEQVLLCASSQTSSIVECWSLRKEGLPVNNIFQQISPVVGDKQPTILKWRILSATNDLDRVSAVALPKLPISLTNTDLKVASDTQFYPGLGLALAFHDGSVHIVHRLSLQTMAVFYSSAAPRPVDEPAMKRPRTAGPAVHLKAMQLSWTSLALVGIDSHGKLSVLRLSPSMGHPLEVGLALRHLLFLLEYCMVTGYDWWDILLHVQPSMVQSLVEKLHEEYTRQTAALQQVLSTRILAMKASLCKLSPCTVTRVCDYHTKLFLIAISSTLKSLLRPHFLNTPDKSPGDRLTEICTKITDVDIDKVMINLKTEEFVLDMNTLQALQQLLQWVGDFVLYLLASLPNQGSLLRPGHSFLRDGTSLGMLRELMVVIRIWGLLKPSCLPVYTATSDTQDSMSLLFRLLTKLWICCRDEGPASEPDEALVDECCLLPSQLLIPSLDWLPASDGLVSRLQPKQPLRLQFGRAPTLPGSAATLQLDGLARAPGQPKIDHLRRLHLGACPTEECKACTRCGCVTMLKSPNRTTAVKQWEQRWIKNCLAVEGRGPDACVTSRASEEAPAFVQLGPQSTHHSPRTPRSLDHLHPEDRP
UniProt Q9UIQ6, sequence (Q9UIQ6 whole entry, looked up): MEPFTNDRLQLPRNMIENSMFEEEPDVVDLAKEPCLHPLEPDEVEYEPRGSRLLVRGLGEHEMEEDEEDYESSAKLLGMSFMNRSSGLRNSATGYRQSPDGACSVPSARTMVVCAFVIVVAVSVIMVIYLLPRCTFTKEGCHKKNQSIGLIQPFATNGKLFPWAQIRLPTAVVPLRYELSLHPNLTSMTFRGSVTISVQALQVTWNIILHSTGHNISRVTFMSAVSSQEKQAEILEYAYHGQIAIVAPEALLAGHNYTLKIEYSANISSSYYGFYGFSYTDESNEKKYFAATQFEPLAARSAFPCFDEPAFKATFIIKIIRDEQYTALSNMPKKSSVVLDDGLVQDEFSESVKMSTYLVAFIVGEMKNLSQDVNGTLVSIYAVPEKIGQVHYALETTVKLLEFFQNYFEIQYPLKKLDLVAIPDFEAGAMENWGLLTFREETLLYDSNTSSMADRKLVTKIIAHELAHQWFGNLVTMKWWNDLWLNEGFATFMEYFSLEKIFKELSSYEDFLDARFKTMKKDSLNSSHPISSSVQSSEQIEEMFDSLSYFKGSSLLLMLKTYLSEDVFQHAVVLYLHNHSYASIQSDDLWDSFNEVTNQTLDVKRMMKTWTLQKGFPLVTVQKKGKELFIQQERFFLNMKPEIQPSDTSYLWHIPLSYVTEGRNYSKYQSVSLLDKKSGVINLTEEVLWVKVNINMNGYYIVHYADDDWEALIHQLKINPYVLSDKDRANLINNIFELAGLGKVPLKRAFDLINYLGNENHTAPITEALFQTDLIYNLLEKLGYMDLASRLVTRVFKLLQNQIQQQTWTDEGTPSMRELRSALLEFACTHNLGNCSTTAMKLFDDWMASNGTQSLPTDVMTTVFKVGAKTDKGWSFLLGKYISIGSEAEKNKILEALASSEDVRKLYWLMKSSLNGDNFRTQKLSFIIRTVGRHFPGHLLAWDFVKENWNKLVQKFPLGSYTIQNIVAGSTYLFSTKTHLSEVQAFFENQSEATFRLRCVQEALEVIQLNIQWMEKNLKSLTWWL
UniProt Q96A72, sequence (Q96A72 whole entry, looked up): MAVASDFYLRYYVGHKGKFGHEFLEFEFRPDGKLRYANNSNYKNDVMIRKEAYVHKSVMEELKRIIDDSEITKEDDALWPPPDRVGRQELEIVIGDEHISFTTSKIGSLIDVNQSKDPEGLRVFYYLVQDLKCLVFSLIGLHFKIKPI
UniProt Q9Y287, sequence (Q9Y287 whole entry, looked up): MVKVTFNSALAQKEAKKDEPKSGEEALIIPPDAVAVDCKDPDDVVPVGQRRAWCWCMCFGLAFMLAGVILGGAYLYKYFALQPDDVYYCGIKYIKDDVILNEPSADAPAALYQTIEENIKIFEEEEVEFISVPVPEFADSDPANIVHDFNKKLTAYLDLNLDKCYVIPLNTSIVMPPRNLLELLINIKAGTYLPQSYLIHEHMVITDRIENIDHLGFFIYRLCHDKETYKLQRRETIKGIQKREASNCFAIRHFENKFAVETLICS
UniProt Q13123, sequence (Q13123 whole entry, looked up): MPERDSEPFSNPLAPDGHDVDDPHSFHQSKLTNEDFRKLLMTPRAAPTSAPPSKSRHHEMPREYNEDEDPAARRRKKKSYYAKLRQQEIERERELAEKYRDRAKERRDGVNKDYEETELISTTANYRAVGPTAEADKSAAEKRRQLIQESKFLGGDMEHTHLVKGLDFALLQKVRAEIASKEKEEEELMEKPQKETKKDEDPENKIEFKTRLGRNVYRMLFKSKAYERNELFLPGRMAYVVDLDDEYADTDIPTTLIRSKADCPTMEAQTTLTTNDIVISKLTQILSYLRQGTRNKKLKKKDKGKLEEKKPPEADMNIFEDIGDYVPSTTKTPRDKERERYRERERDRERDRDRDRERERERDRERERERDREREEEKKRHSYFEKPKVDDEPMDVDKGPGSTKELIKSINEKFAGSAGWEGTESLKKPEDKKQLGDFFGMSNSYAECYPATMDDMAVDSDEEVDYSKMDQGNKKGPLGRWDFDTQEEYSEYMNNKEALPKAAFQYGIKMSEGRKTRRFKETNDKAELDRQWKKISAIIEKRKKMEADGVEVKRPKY
UniProt Q96PC5, sequence (Q96PC5 whole entry, looked up): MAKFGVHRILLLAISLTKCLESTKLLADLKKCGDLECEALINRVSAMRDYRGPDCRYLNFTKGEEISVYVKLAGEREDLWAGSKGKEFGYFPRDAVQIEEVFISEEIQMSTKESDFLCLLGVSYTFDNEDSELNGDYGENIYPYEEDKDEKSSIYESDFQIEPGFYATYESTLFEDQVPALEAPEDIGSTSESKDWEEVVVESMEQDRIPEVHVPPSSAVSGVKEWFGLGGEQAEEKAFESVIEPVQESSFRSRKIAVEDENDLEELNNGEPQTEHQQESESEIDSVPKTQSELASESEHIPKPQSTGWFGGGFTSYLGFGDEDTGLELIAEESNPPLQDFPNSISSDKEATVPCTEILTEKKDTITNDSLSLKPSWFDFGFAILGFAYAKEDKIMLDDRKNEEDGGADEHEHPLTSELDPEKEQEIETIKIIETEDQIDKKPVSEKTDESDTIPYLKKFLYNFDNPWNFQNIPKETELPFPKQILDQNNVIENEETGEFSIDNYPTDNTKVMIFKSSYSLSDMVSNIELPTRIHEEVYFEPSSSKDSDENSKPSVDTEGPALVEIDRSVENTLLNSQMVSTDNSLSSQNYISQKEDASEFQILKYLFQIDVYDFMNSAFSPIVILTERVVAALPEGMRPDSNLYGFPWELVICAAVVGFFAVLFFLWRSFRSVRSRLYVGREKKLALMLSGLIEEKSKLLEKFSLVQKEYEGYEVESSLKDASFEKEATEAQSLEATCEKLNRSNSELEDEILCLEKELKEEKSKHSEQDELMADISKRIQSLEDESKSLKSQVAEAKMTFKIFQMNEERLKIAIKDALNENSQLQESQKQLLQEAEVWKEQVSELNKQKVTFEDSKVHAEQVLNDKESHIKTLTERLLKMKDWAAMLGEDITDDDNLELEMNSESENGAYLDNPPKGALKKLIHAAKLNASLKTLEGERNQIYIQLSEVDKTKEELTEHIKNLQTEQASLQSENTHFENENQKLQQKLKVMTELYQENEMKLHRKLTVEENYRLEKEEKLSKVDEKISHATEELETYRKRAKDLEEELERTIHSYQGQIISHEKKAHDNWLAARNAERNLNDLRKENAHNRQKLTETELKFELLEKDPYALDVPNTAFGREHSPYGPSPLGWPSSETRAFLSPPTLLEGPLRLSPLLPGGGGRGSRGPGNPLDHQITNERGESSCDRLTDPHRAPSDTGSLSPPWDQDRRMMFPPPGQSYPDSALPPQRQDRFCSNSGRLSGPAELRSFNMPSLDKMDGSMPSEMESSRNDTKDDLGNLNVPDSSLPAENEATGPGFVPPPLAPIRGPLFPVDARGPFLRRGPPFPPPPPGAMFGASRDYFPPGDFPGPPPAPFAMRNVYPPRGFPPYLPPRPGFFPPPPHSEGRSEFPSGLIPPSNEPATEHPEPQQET

| Target | log2 fold change [1] | log2 fold change [2] | log2 fold change [3] | log2 fold change [4] | log2 fold change [5] | log2 fold change [6] | log2 fold change [7] | log2 fold change [8] | log2 fold change [9] | log2 fold change [10] | log2 fold change [11] | log2 fold change [12] | log2 fold change [13] | log2 fold change [14] | log2 fold change [15] | log2 fold change [16] | log2 fold change [17] | log2 fold change [18] | log2 fold change [19] | log2 fold change [20] |
| --- | --- | --- | --- | --- | --- | --- | --- | --- | --- | --- | --- | --- | --- | --- | --- | --- | --- | --- | --- | --- |
| MAGOHB (UniProt Q96A72) | 0.011 | 0.124 | 0.025 | -0.002 | -0.16 | -0.013 | -0.032 | 0.071 | -0.157 | -0.061 | -0.031 | 0.004 | 0.25 | -0.094 | 0.015 | 0.061 | 0 | -0.022 | -0.034 | 0.028 |
| MFGE8 (UniProt Q08431) | -0.135 | -0.032 | -0.149 | 0.045 | -0.059 | -0.024 | 0.024 | 0.095 | -0.041 | -0.066 | -0.058 | 0.016 | 0.269 | 0.152 | 0.105 | 0 | 0.191 | 0.12 | -0.008 | -0.038 |
| LNPEP (UniProt Q9UIQ6) | -0.005 | -0.002 | 0.046 | 0.016 | 0.019 | 0.034 | 0.067 | -0.008 | -0.01 | 0.042 | 0.015 | 0.021 | -0.021 | 0.005 | -0.02 | 0.014 | 0 | -0.018 | 0.001 | 0.016 |
| MAGEA9 (UniProt P43362) | 0.05 | 0.032 | 0.001 | 0.076 | -0.07 | 0.074 | -0.021 | -0.058 | -0.191 | 0.018 | 0.008 | -0.094 | 0.101 | 0 | 0.031 | -0.256 | 0.087 | 0.009 | 0.057 | -0.49 (active) |
| MED16 (UniProt Q9Y2X0) | -0.019 | -0.085 | 0.065 | -0.038 | 0.038 | 0.051 | -0.067 | -0.155 | 0.034 | -0.046 | 0 | 0.003 | -0.358 (active) | 0.033 | -0.029 | -0.008 | 0.064 | 0.112 | -0.019 | 0.17 |
| KNTC1 (UniProt P50748) | 0.102 | 0.068 | 0.029 | -0.039 | 0.019 | 0.034 | -0.065 | -0.012 | 0.001 | -0.004 | -0.084 | -0.028 | 0.058 | -0.007 | 0.012 | -0.157 | 0.039 | 0.095 | -0.02 | -0.008 |
| MIA2 (UniProt Q96PC5) | 0.01 | 0.044 | 0.04 | -0.044 | -0.033 | 0.035 | 0.021 | -0.092 | 0.003 | 0.041 | -0.036 | 0.008 | -0.059 | -0.003 | 0.03 | -0.155 | 0.035 | 0.043 | 0.077 | 0.032 |
| METAP1D (UniProt Q6UB28) | -0.061 | -0.307 | -0.02 | 0.025 | -0.004 | -0.014 | 0.005 | -0.002 | -0.018 | 0.033 | -0.122 | 0.017 | 0.084 | 0.01 | -0.032 | 0.094 | 0.044 | -0.003 | 0.073 | -0.024 |
| LMF2 (UniProt Q9BU23) | -0.017 | 0.002 | -0.005 | 0.434 (active) | 0.055 | -0.012 | 0.006 | 0.052 | -0.021 | 0.021 | 0.006 | -0.035 | 0.001 | -0.008 | -0.029 | -0.152 | 0.08 | 0.008 | -0.018 | 0.001 |
| MICU1 isoform 3 (UniProt Q9BPX6) | -0.02 | -0.026 | -0.022 | 0.002 | -0.009 | 0.007 | -0.054 | 0.008 | 0.013 | -0.015 | 0 | -0.009 | -0.025 | 0.007 | -0.016 | -0.285 (active) | 0.08 | 0.076 | 0.067 | 0.09 |
| MAP1LC3B2 (UniProt A6NCE7) | 0.009 | 0.093 | 0.038 | 0 | -0.031 | 0.052 | 0.016 | 0.083 | -0.002 | 0.036 | -0.002 | -0.053 | -0.059 | -0.026 | 0.008 | -0.087 | 0.009 | -0.008 | -0.041 | -0.01 |
| MCL1 (UniProt Q07820) | -0.225 | 0 | -0.037 | -0.01 | -0.057 | 0.027 | -0.121 | -0.161 | -0.039 | 0 | 0.052 | 0.095 | -0.036 | 0.175 | -0.054 | -0.234 | 0.295 | -0.186 | 0.091 | -0.117 |
| MED22 (UniProt Q15528) | -0.11 | 0.035 | -0.013 | -0.036 | 0.061 | -0.002 | 0.022 | -0.071 | -0.156 | 0.259 | 0.013 | 0.076 | -0.058 | 0.064 | 0.039 | -0.016 | 0.076 | 0.012 | -0.007 | 0.096 |
| LUZP1 (UniProt Q86V48) | -0.094 | -0.035 | -0.328 | -0.01 | -0.131 | -0.095 | -0.091 | -0.187 | -0.06 | -0.297 | -0.136 | -0.074 | 0.275 | 0.08 | 0.114 | 0.019 | 0.139 | 0.113 | 0.124 | 0.079 |
| IK (UniProt Q13123) | 0.049 | 0 | -0.069 | 0 | 0.055 | -0.022 | -0.016 | -0.11 | -0.004 | -0.065 | -0.139 | -0.067 | -0.06 | -0.007 | 0.054 | 0.031 | 0.239 | 0.038 | 0.022 | 0.148 |
| ITM2B (UniProt Q9Y287) | 0.099 | -0.012 | -0.122 | 0.041 | 0 | 0.042 | 0.068 | -0.12 | -0.066 | 0.027 | -0.008 | 0.071 | -0.043 | -0.005 | -0.042 | -0.119 | 0.197 | 0.03 | 0.117 | -0.198 |
